PubChem BioAssay (EPA / NIEHS)
Activity calls are given as the source filed them. Rule for the calls: active = hit-call score of the fitted dose curve at least 0.9, where 1 is the maximum; inactive = score below 0.9.

Assay: ATG_PPRE_CIS: Attagene CIS-FACTORIAL HepG2 Assay for human Peroxisome Proliferator-activated Response Element (PPRE) (AID 2282958)
Conditions: HepG2 PPRE cis-element reporter, Attagene transcription factor profiling; actives raise or lower the signal
Method: ATG_CIS is a cell-based, multiplexed-readout assay that uses HepG2, a human liver cell line, with measurements taken at 24 hours after chemical dosing in a 24-well plate.ATG_PPRE_CIS is one of 52 assay component(s) measured or calculated from the ATG_CIS assay. It is designed to make measurements of mRNA induction, a form of inducible reporter, as detected with fluorescence intensity signals by Reverse transcription polymerase chain reaction (RT-PCR) and Capillary electrophoresis technology.Data from the assay component ATG_PPRE_CIS was analyzed into 1 assay endpoint. This assay endpoint, ATG_PPRE_CIS, was analyzed with bidirectional fitting relative to DMSO as the negative control and baseline of activity. Using a type of inducible reporter, measures of mRNA for gain or loss-of-signal activity can be used to understand the reporter gene at the transcription factor-level as they relate to the gene PPARA and PPARD and PPARG. Furthermore, this assay endpoint can be referred to as a primary readout, because this assay has produced multiple assay endpoints where this one serves a reporter gene function. To generalize the intended target to other relatable targets, this assay endpoint is annotated to the nuclear receptor intended target family, where the subfamily is non-steroidal.
Human liver HepG2 cells are transiently transfected with multiple reporter transcription units (MRTUs) in 6-well plates using FuGene 6 reagent (Roche; 3 ml FuGene/1 mg DNA). The MRTU constructs are regulated by a cis-regulating element (promoter). […] A major difference between the CIS and TRANS system is that in CIS activities of endogenous TFs are measured, whereas the TRANS assay evaluates changes in activities of exogenous, chimeric NR-Gal4 proteins. […] At the end of 24 hour incubation, total RNA was isolated using TriZol reagent (Invitrogen). The isolated RNA is then reverse-transcribed using oligo(dT) primer and Mo-MLV reverse transcriptase (Invitrogen) with DNAse I (Ambion) treatment for 30 min. The one-tenth of the produced cDNA was amplified by PCR using Taq DNA polymerase (Invitrogen) and two reporter sequence-specific primers. The PCR products were fluorescently labeled by primer extension with 6-arboxyfluorescein (6-FAM) 5'-labeled reporter sequence-specific primer (2 min at 95 C, 20 s at 68 C and 10 min at 72 C) and these products were digested with 5U of HpaI (New England Biolabs) for 2h at 37 C. The fragments were purified using Qiaquick PCR columns (Qiagen), analyzed on an ABI 3130xL genetic analyzer (Applied Biosystems) with peak positions identified by using a set of X-rhodamine (ROX)-labeled MapMarker1000 molecular weight standards (BioVentures). The raw capillary electrophoresis data was processed using Attagraph software (Attagene).
With CC(C)CCCCCOC(=O)CCS the outcome was “inactive”. For CC(C)(c1cc(Br)c(OCCO)c(Br)c1)c1cc(Br)c(OCCO)c(Br)c1, the outcome was “inactive”. In the case of CCCCCC/C=C/C=O, the AC50 is reported as 15 µM (active). In the case of CCCCCCCOC(=O)CCC, the outcome is reported as “inactive”. In the case of CC(=O)OCC(=O)[C@@]12N=C(C)O[C@@H]1C[C@H]1[C@@H]3CCC4=CC(=O)C=C[C@]4(C)[C@H]3[C@@H](O)C[C@@]12C, the outcome is reported as “inactive”. With Cc1cccc(C(=O)O)c1 the outcome was “inactive”. With CO[Si](CCC1CCC2OC2C1)(OC)OC (stereo not given) the outcome was “inactive”. With Cc1ccc([N+](=O)[O-])cc1S(=O)(=O)O the outcome was “inactive”. In the case of N[C@H]1C(O)O[C@H](CO)[C@H](O)[C@@H]1O (stereo not given in full), the outcome is reported as “inactive”. With c1ccc(-c2ccccn2)nc1 the outcome was “inactive”. In the case of Cc1ccc(C2OC[C@@H]3OC(c4ccc(C)cc4)O[C@H]([C@H](O)CO)[C@@H]3O2)cc1 (stereo not given in full), the outcome is reported as “inactive”. In the case of C=C(C)C(=O)OCC(C)C, the outcome is reported as “inactive”. With CCCCOCCOC(=O)COc1nc(Cl)c(Cl)cc1Cl the outcome was “inactive”. For O=C(Cl)c1cc(C(=O)Cl)cc(C(=O)Cl)c1, the AC50 was 100 µM (active). With C=C(C)C(=O)OCCOc1ccccc1 the outcome was “inactive”. In the case of CCCCCCCC/C=C\CCCCCCCC(=O)O, the outcome is reported as “inactive”. With CC(=O)[C@@]1(O)CC[C@H]2[C@@H]3C[C@H](C)C4=CC(=O)C=C[C@]4(C)[C@@]3(F)[C@@H](O)C[C@@]21C the outcome was “inactive”. With O=C1CCCCCCCCCCCCCCCO1 the outcome was “inactive”. With CO[Si](OC)(OC)c1ccccc1 the outcome was “inactive”. For CCc1c(C(=O)O)c(=O)cnn1-c1ccc(Cl)cc1, the outcome was “inactive”. With CCCCC(CC)COC(=O)c1ccccc1O (stereo not given) the outcome was “inactive”. For C=C1C2CCC(C2)C1(C)C (stereo not given), the outcome was “inactive”. For CCCCCC(C)O (stereo not given), the outcome was “inactive”. In the case of C#CC1(O)CC[C@H]2[C@@H]3CCC4=CCCC[C@@H]4[C@H]3CC[C@@]21C (stereo not given in full), the AC50 is reported as 33.4 µM (active). In the case of c1c[nH]cn1, the outcome is reported as “inactive”. In the case of c1ccc2c(c1)ccc1ncccc12, the outcome is reported as “inactive”. In the case of CC(C)=CCCC(C)C=O (stereo not given), the outcome is reported as “inactive”. In the case of O=C1CC2CC1C1CCCC21 (stereo not given), the outcome is reported as “inactive”. With N#CCc1ccc(Cl)cc1Cl the outcome was “inactive”. With O=C1c2ccccc2C(=O)C1c1nc2ccccc2c(Br)c1O the outcome was “inactive”. In the case of O=C1C=CC(=O)O1, the outcome is reported as “inactive”. In the case of ON(Cc1ccccc1)Cc1ccccc1, the outcome is reported as “inactive”. With CCCCCCCCCCCCCOP(=O)(O)O the outcome was “inactive”. With C/C=C\C/C=C/CCCCCCCCOC(C)=O the outcome was “inactive”. In the case of CC(=O)OCc1ccco1, the outcome is reported as “inactive”. In the case of c1cc(C(c2ccc(OCC3CO3)cc2)C(c2ccc(OCC3CO3)cc2)c2ccc(OCC3CO3)cc2)ccc1OCC1CO1 (stereo not given), the outcome is reported as “inactive”. For Cc1cccc(N)n1, the outcome was “inactive”. With CCCCCCCCC(=O)OCC the outcome was “inactive”. For CC1=CC[C@H]2C[C@@H]1C2(C)C, the outcome was “inactive”. For C=CC(C)(C)C, the outcome was “inactive”.
